FMDV inh – High Throughput Screening for Foot and Mouth Disease Virus Antivirals | FMDV antiviral cell-based qHTS | Potency, µM (top dose mostly 57.9 µM), hits mostly inhibitors | 410,000 compounds, 1.2% hits | AID 1159524, 2015; calls by dose curve; tested in HEK293T cells; also: read-out not given here; nearly all actives have a fitted effect of over 45% in size
HCV inh – qHTS Assay for Inhibitors of Hepatitis C Virus (HCV); Huh7.5.1 HCVcc-Cre infection, luciferase reporter, 44 h; Potency, µM (titrated, usually from 41.8 µM), hits mostly inhibitors; 340,000 compounds, 3.4% hits; AID 651820, 2012; active = well fitted inhibition curve with a large enough effect; inconclusive = small, poorly fitted or top-dose-only effect, or another doubt; inactive = no such curve, though single readings can be large or run the other way
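Seed cells (1,000/well) for 4 h; treat with compound and infect with HCVcc-Cre, moi about 0.5. Incubate 44 h, then detect luciferase activity.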
Marburg entry inh – qHTS for inhibitors of binding or entry into cells for Marburg Virus; Marburg virus pseudotyped entry inhibition, cell reporter; Potency, µM (titrated, usually from 37.8 µM), usual class: inhibitors; 300,000 compounds, 1.8% hits; AID 540276, 2011; calls by dose curve; tested in HEK293 cells
Lassa entry inh – qHTS for Inhibitors of binding or entry into cells for Lassa Virus | 300,000 compounds, 1.2% hits | Potency, µM (doses to about 37.9 µM), usual class: inhibitors | Lassa virus pseudotype entry inhibition, cell reporter; calls by dose curve; tested in HEK293 cells; also: nearly all actives have a fitted effect of over 50% in size
HCMV inh – qHTS Assay for inhibitors of the human cytomegalovirus (HCMV); HFF cells, HCMV-luciferase reporter, 72 h; stronger effect = lower value; 410,000 compounds, 4.5% hits; activity change, negative = inhibition, % at 57.5 µM; in the data active = activity change below about -60%; inconclusive = no clear call, values can overlap the other calls; inactive = above about -39%
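Two-dose cell screen: HFF monolayers treated with compounds and infected with luciferase-expressing HCMV at 1 PFU/cell, 72 h at 37C, then lysed for luciferase measurement.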
Numbers stand for hits; – = inactive; ? = inconclusive; · = no result given; ! = not active in a repeat; [ ] = another dose, or the depositor's remark. Hits are enriched below; roughly 7.9% of the tested compounds scored in any of these assays.

SMILES	FMDV inh	HCV inh	Marburg entry inh	Lassa entry inh	HCMV inh
COc1ccc(C2C(C#N)=C(N)N(c3ccccc3C#N)C3=C2C(=O)CCC3)cc1CN1CCCC1 (centres undefined)	–	–	5.8µM	–	–
Cc1cccc(-c2nnc3n2N=C(c2ccccc2)CS3)c1	–	?	–	–	?
COc1ccccc1N1CCN(Cc2cc(=O)oc3cc(C)ccc23)CC1	?	·	·	?	–
CCOC(=O)c1[nH]nc(-c2cc(CC)c(O)cc2O)c1-c1cscn1	8.9µM	?	?	?	-103
COc1ccc(C(C)=O)cc1Cn1c(C)c(C(=O)NCc2ccc(C(F)(F)F)cc2)sc1=O	–	·	·	·	–
COc1ccc(CCNC(=S)Nc2cccc3ccccc23)cc1	–	?	–	–	–
CCOC(=O)c1nnn(-c2nc(OC)nc(N3CCCCC3)n2)c1-c1ccccc1	·	·	–	·	·
CCn1c2ccccc2c2cc(NC(=O)C3CCN(S(=O)(=O)c4cccs4)CC3)ccc21	·	4µM	–	–	–
CCOC(=O)c1ccc(N2C(=O)c3n[nH]c(C)c3C2c2ccco2)cc1 (centres undefined)	–	–	?	?	–
O=C(N[C@@H]1CC[C@@H](CCn2cc(-c3ccccc3)nn2)O[C@@H]1CO)c1cnccn1	–	·	·	·	-70
O=C(Cc1ccc(NC(=O)C2CCCN(C(=O)C3CC3)C2)cc1)Nc1ccc(C(=O)N2CCOCC2)cc1 (centres undefined)	–	–[8.37 µM]	·	·	–
O=C(O)c1cccc(NC2=C(Cl)C(=O)c3ccccc3C2=O)c1	?	?	·	·	-99.6
Cc1ccc(-c2csc3ncnc(Sc4nnc(CN5CCCCCC5=O)o4)c23)cc1	14.1µM	?	?	?	-69.9
Cc1cccc2cc(CN(Cc3cccs3)Cc3nnnn3Cc3ccccc3)c(=O)[nH]c12	·	10µM	16µM	?	?
Cc1c(C(=O)N2CCN(c3ccc([N+](=O)[O-])cc3)CC2)sc2ncn(CC(=O)N3CCOCC3)c(=O)c12	–	–	?	–	-80
CN(C)CCN(Cc1ccco1)C(=O)c1cc2c(s1)-c1ccccc1OC2	–	·	?	·	?
O=C1C(Cc2ccccc2)NC(=S)N1Cc1ccccc1 (centres undefined)	–	–	·	·	–
COc1cccc(CNC(=O)c2c(C)nn(-c3cccc(C)c3)c2-n2cccc2)c1	–	·	·	–	?
CC(Sc1nc2ccccc2c(=O)n1C)C(=O)N(C)C1CCCCC1 (centres undefined)	?	?	?	?	-79
CCCN(CCC)S(=O)(=O)c1ccc(C(=O)N2CCn3c4c(c5cc(C)ccc53)CCCC42)cc1 (centres undefined)	–	·	–	–	–
CO[C@H]1[C@H](NC(=O)c2cccc(F)c2)c2ccccc2C12CCN(Cc1ccco1)CC2	–	·	·	·	·
Cc1ccc(NC(=O)C(=Cc2ccc(C(=O)O)cc2)C(=O)Nc2ccc(C)cc2C)c(C)c1	11.2µM	?	·	·	·
CCOc1ccc(-c2cc3c(=O)n(Cc4nc(-c5ccc(OCC)c(OC)c5)oc4C)ccn3n2)cc1Cl	–	·	–	–	–
O=C(Nc1ccc2nc3n(c(=O)c2c1)CCCC3)c1ccccc1F	–	–	·	·	–
CC(C)(C)c1ccc(OCCCCCCN2CCNCC2)cc1	–	7.94µM	?	–	?
SMILES	FMDV inh	HCV inh	Marburg entry inh	Lassa entry inh	HCMV inh
CCOc1ccc(CNC(=O)c2cc3cc(S(=O)(=O)N4CCCCC4)ccc3n2C)cc1	?	·	·	?	-68.1
CCOc1ccccc1C1C(C(=O)Nc2ccccc2)=C(C)Nc2c(C(=O)Nc3ccc(F)cc3)cnn21 (centres undefined)	–	·	?	–	–
COCCCN(C(C)=O)c1nc(-c2ccccc2)cs1	–	13µM	–	?	–
O=C(c1ccc2c(c1)N(Cc1cccc(Cl)c1)C(=O)c1ccccc1S2(=O)=O)N1CCC(Cc2ccccc2)CC1	–	·	·	–	?
CCn1c(=O)n(CC)c2cc(N3CCCC3)c(NC(=O)c3cccc(C)c3)cc21	?	13µM	?	?	–
CC(=O)c1ccc(NC(=O)NC2CCCCCCC2)cc1	–	–	–	?	–
COc1nc(N(C)C)nc(N(OC)S(=O)(=O)c2ccccc2Cl)n1	–	–	–	?	–
O=C(Cc1ccccc1[N+](=O)[O-])c1ccccc1	·	·	·	·	–
Cc1nc(SCC(=O)NCCc2ccccc2)c2c(=O)n(C)c(=O)n(C)c2n1	–	–	–	–	–
Cc1cccc(CS(=O)(=O)c2ncc(Cl)c(C(=O)NCc3ccccc3)n2)c1	32µM	?	4.5µM	?	-92
CCOc1cccc(/C=N/N2CCN(c3ccc(Cl)cc3)CC2)c1O	?	?	·	·	-94
Cc1ccccc1-n1c(SCC(N)=O)nc2sc(-c3ccccc3)cc2c1=O	–	–	–	–	–
COCCCN(C(=O)Cc1ccc(S(=O)(=O)N2CCOCC2)s1)c1c(N)n(Cc2ccccc2)c(=O)[nH]c1=O	–	–	·	·	?
Cc1c(C(=O)N2CCOCC2)sc2ncn(CC(=O)N3CCC(C)CC3)c(=O)c12	–	–	–	–	·
Cc1cccc(-c2nnc(SCc3cc(=O)c4cccc(Cl)c4[nH]3)n2C)c1	25.1µM	·	·	–	?
Cc1cccc(CSC(=N)N)c1	–	–	?	–	-63
O=C(c1cc(COc2ccc3ncccc3c2)on1)N1CCCC(O)C1 (centres undefined)	–	?	–	–	-63
COC(=O)c1c(C)oc2ccc(N(C(=O)c3ccncc3)S(=O)(=O)c3ccc(OC)cc3)cc12	–	·	?	–	-95
CCOc1ccc(C2CC(c3c(O)c4ccccc4oc3=O)=NN2c2ccccc2)cc1OC (centres undefined)	–	–	–	?	-78.3
O=C(c1cc(-c2ccccc2)on1)N1CCCCCC1	–	–	?	12.6µM	–
O=C(C1CCC(CNc2nc(=S)[nH]c3ccccc23)CC1)N1CCN(c2ccccn2)CC1 (centres undefined)	?	·	–	–	-107.4
Cc1ccnc(NC(=O)CCC(=O)N(CC(=O)NCCc2ccccc2)c2ccccc2F)c1	–	–	–	·	–
CCN(CC(=O)NCc1ccc(F)cc1)C(=O)c1oc2ccccc2c1C	–	–	8.9µM	?	–
O=C(NCCN1CCOCC1)c1ccc(Cl)c(S(=O)(=O)N2CCCCC2)c1	–	·	–	?	–
CCN1CCN(Cc2ccc(NC(=O)c3ccc(C)c(NC(=O)C(=O)c4c[nH]c5ccccc45)c3)cc2C(F)(F)F)CC1	?	?	·	·	-101
Cc1cccc(C)c1OCc1cc(C(=O)NC2CCC2)no1	–	?	·	·	–
COc1cc(/C=C/C(=O)OCC(=O)N2CC3(C)CC2CC(C)(C)C3)ccc1O (centres undefined)	?	–	–	?	-73
CC[C@H](C)[C@@H](CN[C@H](C)CNC)NCCC(c1ccccc1)c1ccccc1	–	?	·	·	-97
Cc1ccc(-c2ccc(CN3C(CC(C)C)C(=O)N(Cc4cn(CC5CCCCC5)nn4)CCS3(=O)=O)cc2)cc1 (centres undefined)	?	·	·	?	–
COc1ccc2c(c1)CC/C(=C\Nc1ccc3c(c1)OCO3)C2=O	·	7.08µM	?	?	–
